High-throughput results as filed in PubChem BioAssay.
CYP2C19 act – activators of human cytochrome P450 2C19. recombinant CYP2C19, luciferin-H EGE luminescence; active compounds read high; 0 = fully inhibited enzyme, 1 = untreated enzyme. activation factor at 5 µM. 96,000 tested, under 10 active. AID 1025;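 active = activation factor of at least 2 at 5 µM in the primary screen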;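 note: 0 = wells with 2.5 mM tranylcypromine and 1 = vehicle-only wells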
CYP2C9 act – CYP2C9 (human) activation. P11712. recombinant CYP2C9, luciferin-H conversion, luminescence; active compounds read high; factor 1 = untreated enzyme, 0 = blocked. activation factor at 5 µM. 96,000 tested, 1.4% active;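 active = activation factor of 2 or more for CYP2C9 at a 5 µM dose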;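 note: 0 = sulfaphenazole-blocked wells and 1 = vehicle-only wells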
Target sequence (P11712 whole entry, looked up): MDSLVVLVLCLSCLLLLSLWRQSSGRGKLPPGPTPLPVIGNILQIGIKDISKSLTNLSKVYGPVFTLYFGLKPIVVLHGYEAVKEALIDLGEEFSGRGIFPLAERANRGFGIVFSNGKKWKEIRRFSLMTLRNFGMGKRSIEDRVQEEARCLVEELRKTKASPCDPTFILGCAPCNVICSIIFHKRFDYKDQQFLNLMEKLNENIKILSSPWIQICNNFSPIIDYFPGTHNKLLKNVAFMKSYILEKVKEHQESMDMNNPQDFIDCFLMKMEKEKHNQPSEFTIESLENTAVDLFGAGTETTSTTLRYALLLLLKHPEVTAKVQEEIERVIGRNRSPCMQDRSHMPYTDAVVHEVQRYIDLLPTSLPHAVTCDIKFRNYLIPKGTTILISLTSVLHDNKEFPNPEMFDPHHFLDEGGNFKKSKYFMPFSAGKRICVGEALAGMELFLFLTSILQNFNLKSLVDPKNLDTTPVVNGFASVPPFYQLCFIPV
CYP2C9 inhib – blocks human cytochrome P450 2C9 | P11712 | CYP2C9 Supersomes, luciferin-H conversion, luminescence | inhibition, % at 5 µM | 96,000 tested, 20% active | AID 777;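 active = blocking of liver enzyme CYP2C9 beyond about 50% at 5 µM, limit read from the data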
PostGolgi ctrl – yeast control strain growth, post-Golgi counter-screen; efflux-deficient yeast background strain, growth absorbance A615, 16 h; 98,000 tested, 5% active; AID 738; inhibition, % at 10 µM
CYP2C19 inhib – human CYP2C19 inhibition | 96,000 tested, 21% active | AID 778 | inhibition, % at 5 µM | P33261 | CYP2C19 Supersomes, luciferin-H EGE luminescence, 30 min;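 active = CYP2C19 inhibition above a set limit at 5 µM in the primary screen, cut at about 50% in these data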;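 note: plate controls were negative control wells for no effect and 2.5 mM tranylcypromine positive control for full effect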
PostGolgi yeast – growth inhibition of a yeast mutant, post-Golgi transport screen. 98,000 tested, 0.9% active. post-Golgi transport phenotypic cell assay. inhibition, % at 10 µM. AID 739;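 note: yeast cells grown in 1536-well plates; yeast grown about 18 h at 30C before absorbance read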
Active calls of the source: *; . = not tested or not shown. Only some compounds are listed: those with a hit (about 32% of all), similar ones and a draw of the others. Cut-off read from the data, not from the text of the source, unless noted: active = inhibition above about 30%; inactive = the rest.

SMILES	CYP2C19 act	CYP2C9 act	CYP2C9 inhib	PostGolgi ctrl	CYP2C19 inhib	PostGolgi yeast
COc1ccc(C(=O)Nc2cc(C(=O)NCCc3ccccc3)ccc2Cl)cc1	0.4	0.2	83*	25	57*	-2
N#Cc1nc(Cc2cccc3ccccc23)oc1N1CCOCC1	0.5	0.8	17	5	48	-7
COc1ccccc1NC(=O)CN1CCN(CC(=O)Nc2cc(NC(C)=O)ccc2OC)CC1	0.6	0.8	24	3	41	-1
Cc1cc(-c2nnc(-c3ccccc3)c(-c3ccccc3)n2)c(C)o1	0.8	0.3	71*	-3	24	13
Cc1onc(-c2ccccc2)c1C(=O)Nc1nnc(-c2ccncc2)s1	0.4	0	99*	23	61*	-1
CCOc1ccccc1NC(=O)c1ccccc1NS(C)(=O)=O	0.9	0	96*	12	9	6
O=C(CSc1nnc(-c2cccnc2)n1Cc1ccco1)N1c2ccccc2Sc2ccccc21	0.8	0.6	36	12	18	10
COC(=O)[C@H](CCSC)NC(=O)Nc1ccc(C)cc1	0.4	0.9	12	-1	60*	-1
CCn1cc(C(=O)NCC2CCCO2)c(=O)c2cc(S(=O)(=O)N(C)C)ccc21 (stereo not given)	.	.	.	6	.	3
CC(=O)Nc1ccc(NS(=O)(=O)Cc2ccccc2)cc1	0.4	0.6	37	1	58*	4
COc1cc(Cl)c(C)cc1NC(=O)CCCN1C(=O)CCC1=O	0.7	0.9	8	15	31	0
Cc1c(-c2cccs2)[n+](=O)c2c(n1[O-])CCCCC2	0.4	0.5	49	2	59*	-1
N=c1c2c3c(sc2ncn1CCN1CCOCC1)CCCC3	0.9	0.9	7	1	6	-1
COC1CCCCC1Nc1cccc(SC)c1 (stereo not given)	0.7	0.9	9	35*	29	-6
COCCCn1c(SCC(=O)NC(C)C)nnc1-c1ccccc1	1	1.1	-6	7	5	2
COc1ccc(N(CC(=O)Nc2ccc(S(=O)(=O)N3CCOCC3)cc2)S(=O)(=O)c2ccccc2)cc1	0.7	0.5	48	4	28	7
CC1CCN(C(=O)c2ccc(NC(=O)C3CCCO3)cc2)CC1 (stereo not given)	1	0.9	10	22	-2	-1
O=C(c1n[nH]c(=O)c2ccccc12)N1CCN(C2c3ccccc3-c3ccccc32)CC1	0.3	0.4	64*	33*	68*	12
CCn1c(CNc2cccc(Cl)c2)nnc1SCC(=O)OC1CCCCC1	0.3	0.3	74*	23	74*	12
Cc1cc(C)n2nc(SCc3cc(=O)oc4ccc5ccccc5c34)nc2n1	1.1	0.9	6	9	-6	24
CCOC(=O)CNC(=O)Cn1cnc2sc(C)c(S(=O)(=O)N3CCC(C)CC3)c2c1=O	.	.	.	-6	.	5
COc1ccc(CNC(=O)COC(=O)C2=COCCO2)cc1	0.6	0.9	8	10	39	37*
O=C(NCc1ccc(Cl)cc1)C1CCCN(S(=O)(=O)c2cnc[nH]2)C1 (stereo not given)	0	0	96*	-1	99*	-6
Cc1cc(C)nc(-n2nc(C)c3c(C(F)(F)F)cc(=O)[nH]c32)n1	1	0.4	65*	12	4	-1
CC(C)(C)OC(=O)N1CCN(c2ccc(CNC(=O)c3ccc(Cl)cc3)cc2)CC1	0.6	0.5	48	10	38	0
SMILES	CYP2C19 act	CYP2C9 act	CYP2C9 inhib	PostGolgi ctrl	CYP2C19 inhib	PostGolgi yeast
CCn1c(CNC(=O)COc2ccc(C(C)C)cc2)nnc1SCC(=O)Nc1ccccc1F	0.5	0.3	71*	3	53*	5
CCc1ccc(-c2nc(CN3CCC(C(=O)NCc4ccco4)CC3)c(C)o2)cc1	0.9	0.8	22	-1	11	-2
OCc1nn2c(c1Br)NC(c1ccccc1)CC2C(F)(F)F (stereo not given)	0.3	0.3	74*	2	71*	-7
CCOC(=O)Cn1nc(C)n(-c2ccc(C)cc2)c1=O	1.1	1	-2	2	-7	19
COc1cc(C(=O)Nc2sc3c(c2C(=O)NCc2ccco2)CCCC3)cc(OC)c1OC	0.4	0.2	76*	4	61*	8
CCOC(=O)N1CCc2c(sc3nc4n(c(=O)c23)N=C(C)CS4)C1	0.9	0.8	24	8	6	0
Cc1cccc(C)c1NC1=NC2(CCCCC2)N=C(N)N1	1.1	1	-1	7	-6	5
COC(=O)C1(CCSC)NC(c2ccco2)C2C(=O)N(C)C(=O)C21 (stereo not given)	0.4	1.1	-6	-12	60*	16
CCn1ncc(/C=C/C(=O)Nc2c(C)nn(Cc3ccc(Cl)cc3Cl)c2C)c1C	1.1	0.8	16	1	-8	-4
O=C(CCSc1nc(-c2ccco2)cc(C(F)(F)F)n1)NCC1CCCO1 (stereo not given)	0.3	1.4	-39	6	67*	3
CCOC(=O)c1ccc(NC(=O)CSc2nnc(-c3ccncc3)n2C)cc1	0.3	0.3	73*	3	69*	0
Cn1nnnc1SCC(=O)Nc1nc(-c2ccccc2)c(-c2ccccc2)o1	1	1.1	-7	25	-1	5
CCN(CC)C(=O)C(=O)c1cccn1-c1ccccc1C#N	0.8	1.1	-7	10	18	-2
CCC(=O)N/C(=N\OCc1ccc(F)cc1)c1nonc1NC(=O)CC	0.3	0.9	12	6	65*	-5
COc1ccc2nc(NC(=O)CNS(=O)(=O)c3cccs3)sc2c1	0.4	0.9	7	-3	64*	7
CCCCn1c(SCc2nc3ccccc3s2)nc2cc(S(N)(=O)=O)ccc21	0.8	0.3	73*	3	17	-2
Cc1nc(N2CCN(C(=O)c3ccc(Cl)cc3)CC2)c(C#N)c2c1COC(C)(C)C2	0.2	0.5	50*	18	83*	8
CCCCc1cc(=O)oc2cc(OCc3nn[nH]n3)c(Cl)cc12	0.6	0.2	80*	-7	44	9
CCOC(=O)N1CCN(c2nnnn2-c2ccccc2)CC1	0.1	0.5	49	10	91*	13
COc1ccc(C(=O)CSc2nc(SC)ns2)cc1OC	0.4	1	-2	3	62*	0
O=C(c1ccc(F)cc1)N1CCN(c2cc(=O)[nH]nc2-c2ccccc2)CC1	1.1	1.1	-15	1	-13	-5
CCCCc1nc(N2CCOCC2)c(C#N)c2c1CCCC2	0.7	0.5	49	25	30	5
CCOC(=O)c1c(C)[nH]c(C(=O)COC(=O)CNC(=O)C2CCCCC2)c1C	0.9	0.6	37	5	13	-7
